The full list was thinned out, with the strongest signals kept by preference.

Here are results for 1 molecule from the supplement of paper PMC8728848.

What all share (test): glycan array binding signal (z-score within array); higher = stronger binding
Holding throughout (conditions): glycan notation: IUPAC condensed, linker removed

The target in experiment [1] is Fuc(a1-2)Gal(b1-3)GlcNAc(b1-2)Man(a1-3)[Fuc(a1-2)Gal(b1-3)GlcNAc(b1-2)Man(a1-6)]Man(b1-4)GlcNAc(b1-4)[Fuc(a1-6)]GlcNAc. Summed up:
(§1)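 The binding signal is a Z-score computed within each array. Data were drawn from 3228 arrays in the Consortium for Functional Glycomics database, restricted to those with a known protein sequence. Scores were averaged over arrays of the same protein sequence at different concentrations or buffers, and over linkers, and negative values can be taken as non-binding.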

Experiment [2] has as its target Fuc(a1-2)Gal(b1-4)[Fuc(a1-3)]GlcNAc(b1-2)[Fuc(a1-2)Gal(b1-4)[Fuc(a1-3)]GlcNAc(b1-4)]Man(a1-3)[Fuc(a1-2)Gal(b1-4)[Fuc(a1-3)]GlcNAc(b1-2)Man(a1-6)]Man(b1-4)GlcNAc(b1-4)GlcNAc. Summed up: as §1
Experiment [3] has as its target Fuc(a1-2)[Gal(a1-3)]Gal(b1-3)GalNAc. The essentials:
as §1

Experiment [4] deals with Fuc(a1-2)[Gal(a1-3)]Gal(b1-4)GlcNAc(b1-6)GalNAc. The essentials:
as §1

Experiment [5] has as its target Fuc(a1-2)[GalNAc(a1-3)]Gal(b1-4)GlcNAc. The essentials:
as §1

Experiment [6] deals with Fuc(a1-3)[GalNAc(b1-4)]GlcNAc. The essentials:
as §1

The target of experiment [7] is Gal(a1-3)Gal(b1-3)GlcNAc(b1-6)GalNAc. The essentials:
as §1

The target of experiment [8] is Gal(a1-3)Gal(b1-3)[Fuc(a1-4)]GlcNAc(b1-2)Man(a1-3)[Gal(a1-3)Gal(b1-3)[Fuc(a1-4)]GlcNAc(b1-2)Man(a1-6)]Man(b1-4)GlcNAc(b1-4)GlcNAc. Summed up:
as §1

The target of experiment [9] is Gal(a1-3)Gal(b1-4)GlcNAc(b1-6)GalNAc. The essentials:
as §1

The target of experiment [10] is Gal(a1-3)Gal(b1-4)[Fuc(a1-3)]GlcNAc. The essentials: as §1
In experiment [11] the target is Gal(a1-4)Gal(b1-4)GlcNAc(b1-2)Man(a1-3)[Gal(a1-4)Gal(b1-4)GlcNAc(b1-2)Man(a1-6)]Man(b1-4)GlcNAc(b1-4)GlcNAc. The essentials: as §1
Experiment [12] addresses Gal(b1-3)GalNAc(a1-3)[Fuc(a1-2)]Gal(b1-4)GlcNAc. The essentials:
as §1

For experiment [13], the target named is Gal(b1-3)GlcNAc(a1-6)Gal(b1-4)GlcNAc. The essentials: as §1
For the next experiment, the target named is Gal(b1-4)Gal. The essentials:
as §1

Another experiment deals with Gal(b1-4)Glc. The essentials:
as §1

The target of experiment [14] is Gal(b1-4)GlcNAc(b1-2)[Gal(b1-4)GlcNAc(b1-4)]Man(a1-3)[GlcNAc(b1-4)][Gal(b1-4)GlcNAc(b1-2)Man(a1-6)]Man(b1-4)GlcNAc(b1-4)GlcNAc. The essentials: as §1
The target in experiment [15] is Gal(b1-4)GlcNAc(b1-3)Gal(b1-4)GlcNAc(b1-2)[Gal(b1-4)GlcNAc(b1-3)Gal(b1-4)GlcNAc(b1-6)]Man(a1-6)[Gal(b1-4)GlcNAc(b1-3)Gal(b1-4)GlcNAc(b1-2)Man(a1-3)]Man(b1-4)GlcNAc(b1-4)GlcNAc. Summed up: as §1
In experiment [16] the target is Gal(b1-4)GlcNAc(b1-6)GalNAc. Summed up: as §1
The target of another experiment is Gal3S4S(b1-4)GlcNAc. Summed up: as §1
The target of a further experiment is Gal6S(b1-4)GlcNAc6S. Summed up:
as §1

For experiment [17], the target named is GalNAc(b1-3)Gal(a1-4)Gal(b1-4)GlcNAc(b1-3)Gal(b1-4)Glc. The essentials:
as §1

For experiment [18], the target named is GalNAc(b1-4)GlcNAc(b1-2)Man. The essentials:
as §1

A further experiment deals with GlcA(b1-3)GlcNAc. The essentials:
as §1

B1: Lb MiSSP8 (Laccaria bicolor) (protein)
chain: MYFHTLFACATLMLITTAHASPTVINSLDSRKADLNGDVEARHAADWRRDSDWRRDSDWRRDSDWRRDSD
Take B1: the “glycan array binding signal (z-score)” value was 1.26 in experiment [1]; 1.27 in [2]; 0.371 in experiment [3]; -0.53 in experiment [4]; -0.502 in experiment [5]; 1.06 in experiment [6]. The “glycan array binding signal (z-score)” value in experiment [7] was -0.806; in experiment [8], 1.55; in experiment [9], -0.599; in experiment [10] it was -0.488; in [11], 10.8; in [12], -0.267. For the same molecule, the “glycan array binding signal (z-score)” value in [13] is -0.136; with Gal(b1-4)Gal, -3.19; in the experiment with Gal(b1-4)Glc it was 0.702; in experiment [14], -0.274; in experiment [15], 2.86; in experiment [16], -0.433. Besides, the “glycan array binding signal (z-score)” value in the experiment with Gal3S4S(b1-4)GlcNAc is -0.771; with Gal6S(b1-4)GlcNAc6S, -0.571; in [17], 4.15; in [18], -0.744; in the experiment with GlcA(b1-3)GlcNAc it was 3.78.
